Among the data in PubChem BioAssay (Tox21) are Potency and activation values, retold here.

Molecules are shown by their SMILES. Results filed as inconclusive are left out. Where a call stands in place of a potency, no number is given. A number with no mark means an inactive call. The source made the active and inactive calls. The call rests on the fitted dose curve.

Chain of Beta-2 adrenergic receptor (Homo sapiens) (P07550 whole entry, looked up): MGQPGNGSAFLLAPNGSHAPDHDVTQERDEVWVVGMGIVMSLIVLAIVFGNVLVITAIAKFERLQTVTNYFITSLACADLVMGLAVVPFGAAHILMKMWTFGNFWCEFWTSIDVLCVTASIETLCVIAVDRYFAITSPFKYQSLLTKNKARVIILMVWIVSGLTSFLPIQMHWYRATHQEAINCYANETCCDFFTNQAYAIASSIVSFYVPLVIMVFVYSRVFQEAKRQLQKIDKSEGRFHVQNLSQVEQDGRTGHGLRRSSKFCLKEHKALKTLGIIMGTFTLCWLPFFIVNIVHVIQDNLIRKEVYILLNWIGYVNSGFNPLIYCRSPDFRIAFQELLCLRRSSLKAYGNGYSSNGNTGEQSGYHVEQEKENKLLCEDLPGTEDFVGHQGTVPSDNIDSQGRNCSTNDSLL

One assay deals with Beta-2 adrenergic receptor (Homo sapiens) (UniProt P07550). The assay is described as follows: Adrenergic beta2 receptor (ADRB2) small molecule agonists, cell-based qHTS assay (AID 1963593). Further: potency means the concentration at half of the fitted maximal effect.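 On activation: CHO cells stably overexpressing human ADRB2.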 Particulars: CHO-ADRB2 cells, cAMP HTRF, 30 min; series mostly up to 42.5 µM. In short, it runs like this:
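CHO cells stably over-expressing ADRB2 were plated overnight at 37C, then dosed with compounds plus a stimulation mix containing 100uM IBMX and 25uM Ro-20-1724 for 0.5hr at room temperature. cAMP was measured by HTRF competition, 1hr.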
(In qHTS, concentration-response curves come from the screen itself.)
Consider `CCN(CC)CCOC(=O)C(Cc1cccc2ccccc12)CC1CCCO1` (configuration not stated), for which the Potency result is “inactive”.
On the same count and under the same terms, in the case of `O=c1[nH]cnc2ccccc12` it was “inactive”; in that of `CCCCOCCOC(=O)COc1ccc(Cl)cc1Cl`, “inactive”.
Still for that read-out and setting: the result for `CC(=O)CC(=O)OC(C)(C)C` reads “inactive”.
Regarding `C=COCC(C)C`, the Potency entry is “inactive”.
On the same count and under the same terms, in the case of `Cc1ccc(C(=O)Oc2ccc(C(O)CNC(C)(C)C)cc2OC(=O)c2ccc(C)cc2)cc1` (configuration not stated) it was 0.0841 µM (active); in that of `O=C1CCCN1CCO`, “inactive”.
Consider `N=C(N)c1ccc(OCCCOc2ccc(C(=N)N)cc2)cc1`, for which the Potency result was “inactive”.
Regarding `COCCCCCCCCOCCC[Si](C)(O[Si](C)(C)C)O[Si](C)(C)C`, the Potency entry is “inactive”.
Still for that read-out and setting: in the case of `CCCCCCc1ccc(N)cc1` it was “inactive”.
On the same count and under the same terms, the result for `CCCCC(CC)CN1C(=O)C2C3C=CC(C3)C2C1=O` (configuration not stated) reads “inactive”.

In the next assay the target is D(2) dopamine receptor (Homo sapiens) (UniProt P14416). The assay is described as follows: Dopamine D2 receptor (DRD2) small molecule agonists, cell-based qHTS assay (AID 1963594). Further: nearly all actives have a fitted effect of over 35% in size. Particulars: HEK293-DRD2 cAMP HTRF, agonist mode, 30 min; series mostly up to 92.4 µM. Put shortly: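 cAMP accumulation in DRD2-HEK293 cells measured by HTRF after 1 h detection; compounds added 10 min before NKH477 (200nM […]) forskolin-analogue stimulation, 30 min at room temperature, with Ro20-1724 present at 0.1 mM final.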
Chain of D(2) dopamine receptor (Homo sapiens) (P14416 whole entry, looked up): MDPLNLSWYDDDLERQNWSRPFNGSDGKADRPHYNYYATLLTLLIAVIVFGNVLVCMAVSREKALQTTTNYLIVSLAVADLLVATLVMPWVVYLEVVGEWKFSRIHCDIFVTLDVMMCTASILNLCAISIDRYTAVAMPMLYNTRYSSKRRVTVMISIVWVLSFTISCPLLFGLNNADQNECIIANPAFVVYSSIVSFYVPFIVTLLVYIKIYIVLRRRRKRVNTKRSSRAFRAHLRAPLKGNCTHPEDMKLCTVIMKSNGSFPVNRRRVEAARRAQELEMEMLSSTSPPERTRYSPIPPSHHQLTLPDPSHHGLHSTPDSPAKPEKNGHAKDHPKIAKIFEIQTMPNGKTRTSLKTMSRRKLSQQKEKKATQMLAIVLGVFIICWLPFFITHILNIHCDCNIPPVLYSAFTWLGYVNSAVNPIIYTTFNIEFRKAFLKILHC
Regarding `CCN(CC)CCOC(=O)C(Cc1cccc2ccccc12)CC1CCCO1` (configuration not stated), the Potency entry was “inactive”.
For the compound `O=c1[nH]cnc2ccccc12`, the Potency result was “inactive”.
`CCCCCCCCCCOc1cc2c(=O)c(C(=O)OCC)c[nH]c2cc1OCC`: the activation is -15.9% [at 8.39 µM].
Still for that read-out and setting: in the case of `CCC(=O)CC(C)CC` (configuration not stated) it was -3.53% [at 0.349 µM].
In the case of `CCCCOCCOC(=O)COc1ccc(Cl)cc1Cl`, the Potency entry was “inactive”.
For the compound `CC(=O)CC(=O)OC(C)(C)C`, the Potency entry was “inactive”.
For the compound `CC(COC(C)(C)C)OCCCO` (configuration not stated), the Potency entry was “inactive”.
Regarding `CCCCCCCCCOC(=O)c1ccccc1C(=O)OCCCCCCCCC`, the Potency result is “inactive”.
On the same count and under the same terms, in the case of `Cc1ccc(-n2nc(C(C)(C)C)cc2NC(=O)Nc2ccc(OCCN3CCOCC3)c3ccccc23)cc1` it was “inactive”; in that of `CCN(CCCCOC(=O)c1ccc(OC)c(OC)c1)C(C)Cc1ccc(OC)cc1` (configuration not stated), “inactive”.
On the same count and under the same terms, in the case of `C/C=C/C(=O)OCC(C)C` it was “inactive”; in that of `C=C(C)C(=O)OCCCCCCCCCCOC(=O)C(=C)C`, “inactive”; in that of `Cc1ccc(C(=O)Oc2ccc(C(O)CNC(C)(C)C)cc2OC(=O)c2ccc(C)cc2)cc1` (configuration not stated), “inactive”.
Same read-out and setting: in the case of `C/C=C/C(=O)Oc1c(CCCCCC(C)C)cc([N+](=O)[O-])cc1[N+](=O)[O-]` it was “inactive”; in that of `O=C(CCCCCCCCc1cccnc1)N1CCC(C=C(c2ccccc2)c2ccccc2)CC1`, “inactive”.
For the compound `N=C(N)c1ccc(OCCCOc2ccc(C(=N)N)cc2)cc1`, the Potency entry is “inactive”.
Still for that read-out and setting: the result for `COCCCCCCCCOCCC[Si](C)(O[Si](C)(C)C)O[Si](C)(C)C` reads “inactive”; that for `CCOC(=N)CC(=O)OCC`, “inactive”; that for `Oc1ccc2c(c1)CCC2`, “inactive”.
On to `CCCCc1nc2cccnc2n1Cc1ccc(-c2ccccc2-c2nnn[nH]2)cc1`, for which the Potency result is “inactive”.
Same read-out and setting: in the case of `O=C(O)Cc1csc(-c2ccc(Cl)cc2)n1` it was “inactive”.
On the same count and under the same terms, the result for `CC(Cl)C(Cl)Cl` (configuration not stated) reads “inactive”.
Consider `O=C(O)C[C@H](O)C[C@H](O)/C=C/c1c(C2CC2)nc2ccccc2c1-c1ccc(F)cc1`, for which the activation was -0.0463% [at 19 µM].
`CC(=O)Nc1cccc(C)c1`: the Potency entry is “inactive”.
In the case of `CCCCCCc1ccc(N)cc1`, the Potency entry is “inactive”.
On the same count and under the same terms, the result for `O=C=Nc1cccc(C(F)(F)F)c1` reads “inactive”; that for `Cc1cc(SC2=C(O)C[C@@](CCc3ccc(N)cc3)(C(C)C)OC2=O)c(C(C)(C)C)cc1CO`, “inactive”.
On the same count and under the same terms, the result for `CCCCC(CC)CN1C(=O)C2C3C=CC(C3)C2C1=O` (configuration not stated) reads “inactive”; that for `NCCS`, “inactive”; that for `CN1CCN(C2Cc3ccccc3Sc3ccc(Cl)cc32)CC1` (configuration not stated), “inactive”.
As for `CCOC(=O)C1=NN(c2ccc(Cl)cc2Cl)C(C)(C(=O)OCC)C1` (configuration not stated), the Potency entry was “inactive”.
